Compound activity: PubChem, several laboratories
Fh CTSL1 inh – counter-screen for PFM18AAP inhibitors: inhibitors of F. hepatica cathepsin L1 | inhibition, % at 5.96 µM | recombinant F. hepatica cathepsin L1, Z-Leu-Arg-MCA fluorescence | 300,000 tested, 0.49% active | AID 1906;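 active = inhibition above the mean of all tested compounds plus 3 SD, set per screening campaign, cut at about 17% in these data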
Rpn11 inh – blocks the human proteasome subunit Rpn11; inhibition, % at 20 µM; O00487; 360,000 tested, 0.59% active; human 26S proteasome, Ub4-pepOG fluorescence polarization; 20S core pre-blocked with epoxomicin;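 active = inhibition at 20 µM, scaled to each plate's controls, above about 33%, limit read from the data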
Target sequence (O00487 whole entry, looked up): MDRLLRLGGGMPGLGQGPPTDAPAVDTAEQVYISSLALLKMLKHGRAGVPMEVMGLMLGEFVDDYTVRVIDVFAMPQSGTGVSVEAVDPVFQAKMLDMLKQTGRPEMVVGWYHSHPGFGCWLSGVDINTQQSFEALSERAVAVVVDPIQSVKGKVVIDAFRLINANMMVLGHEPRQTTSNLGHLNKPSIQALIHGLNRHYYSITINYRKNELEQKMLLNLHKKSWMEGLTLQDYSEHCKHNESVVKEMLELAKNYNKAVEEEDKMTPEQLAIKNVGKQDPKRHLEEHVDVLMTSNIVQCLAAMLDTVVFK
NRP1-CendR mod – alters CendR peptide binding to human NRP-1. 360,000 tested, 0.85% active. inhibition, % at 25 µM. O14786. FAM-RPARPAR peptide binding to NRP-1, fluorescence polarization;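 active = inhibition or corrected inhibition above about 18%, plus a signal ratio from 0.5 to 1.5, limit read from the data, passing the limit was not always enough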
TPT1 inhibitor – blocks Candida albicans tRNA 2'-phosphotransferase. recombinant caTPT1, FP RNA substrate dephosphorylation. inhibition, % at 5 µM. 300,000 tested, 0.81% active. AID 1962;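 active = inhibition above the mean of all tested compounds plus 3 SD, set per screening campaign, cut at about 24% in these data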
HNF4A DNA FP – change in binding of human HNF4 alpha to DNA; P41235; HNF4a-FITC DNA binding, fluorescence polarization, 1 h; activity change, % at 10 µM; 360,000 tested, 0.3% active; AID 1224865; in the data active = activity change above about 30%, passing the limit was not always enough
PHOSPHO1 block – blocks human PHOSPHO1 phosphatase activity. 290,000 tested, 1.1% active. inhibition, % at 13.3 µM. recombinant PHOSPHO1, absorbance phosphatase assay. Q8TCT1. AID 1565; in the data active = inhibition above about 60%
Target sequence (Q8TCT1 whole entry, looked up): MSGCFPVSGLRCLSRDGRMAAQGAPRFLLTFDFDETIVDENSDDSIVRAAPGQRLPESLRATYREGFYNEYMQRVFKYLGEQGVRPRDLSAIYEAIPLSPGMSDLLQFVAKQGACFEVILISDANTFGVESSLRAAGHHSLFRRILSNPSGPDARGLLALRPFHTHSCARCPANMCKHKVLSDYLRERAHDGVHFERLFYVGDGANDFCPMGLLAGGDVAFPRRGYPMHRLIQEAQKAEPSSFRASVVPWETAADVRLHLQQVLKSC
Large screens that a line does not name were inactive; ! = a repeat was not active. An excerpt weighted towards active compounds, which were near 3.3% of everything screened.

Cc1cc(-c2csc(N)n2)c(C)n1Cc1ccco1	PHOSPHO1 block 61
OCc1cccc(-c2cnc3c(Nc4cccc(OC(F)(F)C(F)F)c4)nccn23)c1	none (no result: Fh CTSL1 inh, TPT1 inhibitor, PHOSPHO1 block)
C=C1c2cc3c(cc2NC(=S)N1Cc1ccccc1)OCO3	PHOSPHO1 block 70
CCn1c(=O)n(CC)c2cc(N3CCCC3)c(NC(=O)c3cccc(OC)c3)cc21	none
O=C(N/N=C/c1c[nH]c2ccccc12)c1cc(-c2cccc3ccccc23)n[nH]1	none
Cc1ccc(C(CC(=O)N2CCOCC2)c2ccco2)cc1 (centres undefined)	none
Cc1ccc(S(=O)(=O)/N=C2/NC(=O)/C(=C\c3cc(Br)cc(Br)c3O)S2)cc1	HNF4A DNA FP 80.5 (not shown: Fh CTSL1 inh, Rpn11 inh, TPT1 inhibitor)
Nc1ccc(OCCCc2c(N)nc(N)nc2N)cc1	Rpn11 inh 81
CNC(=O)/C(C#N)=C1/SC(Cc2ccc(F)cc2)C(=O)N1c1ccccc1 (centres undefined)	none
CCOC(=O)CCc1c(C)c2ccc(OCC(=O)N3CCOCC3)c(C)c2oc1=O	PHOSPHO1 block 62
CCN1CCN(C(c2ccc(C(F)(F)F)cc2)c2ccc3cccnc3c2O)CC1 (centres undefined)	none
OC(CCc1ccncc1)c1ccccc1 (centres undefined)	none (no result: PHOSPHO1 block)
CC(=O)c1cccc(NC(=O)COC(=O)C2=COCCO2)c1	PHOSPHO1 block 68
O=C(O)[C@H](Cc1ccccc1)NC(=O)N1CCC(Cc2ccccc2)CC1	none
CCOC(=O)C1(Nc2nccs2)Sc2ccccc2NC1=O (centres undefined)	Fh CTSL1 inh 33
CC(C)c1ccc(NC(=O)CSc2n[nH]c(=O)n2C2CC2)cc1	none
O=C1Nc2ccccc2C12OCCO2	NRP1-CendR mod 35
O=C(OCc1nnc(-c2ccc([N+](=O)[O-])cc2)o1)C1CCN(C(=O)c2ccc(F)cc2)CC1	none (no result: Fh CTSL1 inh, TPT1 inhibitor, PHOSPHO1 block)
Cc1cccc(NC(=O)c2cc(-c3cc(C)cc(C)c3O)n[nH]2)c1	HNF4A DNA FP 31
COc1ccccc1OCCC(=O)NCc1ccc2c(c1)OCO2	none
CCN(C(=O)CSc1nc2ccccc2c(=O)n1Cc1ccc(C)cc1)C1CCS(=O)(=O)C1 (centres undefined)	none (no result: PHOSPHO1 block)
O=c1c2cc(N3CCOCC3)ccc2[nH]c(=S)n1Cc1ccc(Cl)cc1	PHOSPHO1 block 81.7
CC(OC(=O)c1ccc(Cl)c([N+](=O)[O-])c1)C(=O)N1CCN(Cc2ccccc2)CC1 (centres undefined)	none (no result: Fh CTSL1 inh, TPT1 inhibitor, PHOSPHO1 block)
Cc1noc(C)c1C(=O)OCC(=O)c1c[nH]c2ccccc12	none
COC(=O)Cc1ccc(NC(=S)NCCCO)cc1	NRP1-CendR mod 40.3
COc1ccccc1/C=N/NC(=O)CN(C1=NS(=O)(=O)c2ccccc21)c1ccccc1	NRP1-CendR mod 26.3
O=C(Nc1ccnn1C1CCN(C(=O)c2c(F)cccc2F)CC1)C1CC1	NRP1-CendR mod 25
O=C(CSc1nnc(-c2cccnc2)n1Cc1ccco1)c1ccc2ccccc2c1	PHOSPHO1 block 70
Cc1sc2nc(SCC(=O)N(CCO)CCO)n(C3CCCCC3)c(=O)c2c1C	NRP1-CendR mod 24.1
COc1cc(/C=C/C(=O)O)cc(S(=O)(=O)Nc2ccccc2Oc2ccccc2)c1OC	Fh CTSL1 inh 21
Cc1ccc(C(c2sc3ncnn3c2O)N2CCC(C)CC2)cc1 (centres undefined)	none
O=C(Nc1nc2ccccc2[nH]1)c1ccc(Cl)c(S(=O)(=O)N2CCCC2)c1	NRP1-CendR mod 34
O=C(Nc1sc2c(c1C(=O)N1CCOCC1)CCCCC2)c1cccnc1	Fh CTSL1 inh 18.9
Cc1cc(C)c(C(=O)c2cccs2)c(C)c1	none (no result: Fh CTSL1 inh, TPT1 inhibitor, PHOSPHO1 block)
NC(=O)c1ccccc1NCC(=O)c1ccc(F)cc1	none
COc1ccc(S(=O)(=O)Nc2nc3c(s2)C(=O)CC(C)(C)C3)cc1	none
Cc1ccc(S(=O)(=O)NCCCNC(=O)N2CCOCC2)cc1	none
Cc1cccc(NC(=O)CSc2ncnc3nc[nH]c23)c1C	PHOSPHO1 block 99
Cc1ccc2nc(-c3cccs3)oc(=O)c2c1	none
CC(C)(C)OC(=O)NNC(=S)NCc1ccc(Cl)cc1	PHOSPHO1 block 73.4
COc1ccccc1CNC(=O)C(CCSC)NC(=O)C1CCC(C)CC1 (centres undefined)	none
CC(=O)N1N=C(c2ccncc2)OC12CCCCC2	PHOSPHO1 block 62.3
CCn1c(CSc2nc3ccccc3s2)nnc1SCC(=O)c1ccc(O)c(O)c1	PHOSPHO1 block 85.5
CCN(CC)c1ccc(/C=N/Nc2nn[nH]n2)cc1	none
Fc1cccc(/C=N/Nc2cc(N3CCOCC3)ncn2)c1	none
CCCCNc1nc2c(c(=O)n(Cc3ccccc3)c(=O)n2C)n1C	none
Cc1onc(-c2c(F)cccc2Cl)c1C(=O)OCC(=O)Nc1c(C)n(C)n(-c2ccccc2)c1=O	none
Nc1cn(C2OC(CO)C(O)C2O)c(=O)[nH]c1=O (centres undefined)	none (no result: Fh CTSL1 inh, TPT1 inhibitor)
O=C(Oc1ccc2c3c(c(=O)oc2c1)CCC3)c1ccccc1[N+](=O)[O-]	none (no result: Rpn11 inh, NRP1-CendR mod, HNF4A DNA FP)
Cc1ccc(N2CC(C(=O)Nc3ccccc3OC(F)F)CC2=O)cc1 (centres undefined)	none (no result: Fh CTSL1 inh, TPT1 inhibitor, PHOSPHO1 block)
CCN(CC)C(=O)Cn1cnc2c1c(=O)n(C)c(=O)n2C	none
CC1=C/C(=C(\c2cc(C)c(O)c(Br)c2)c2ccccc2S(=O)(=O)O)C=C(Br)C1=O	NRP1-CendR mod 46
COc1ccc(/C=C(\NC(=O)c2ccc(C)cc2)C(=O)NCCCn2ccnc2)cc1	none
COc1ccc([C@H]2Cc3cc(O)cc(O)c3C(=O)O2)cc1O	none (no result: Fh CTSL1 inh, TPT1 inhibitor, PHOSPHO1 block)
CCN(C1CCCCC1)S(=O)(=O)c1cn(C)c(=O)n(C)c1=O	none
COc1cc(/C=c2\sc3nc(=O)c(-c4ccccc4)nn3c2=O)ccc1OCCC(C)C	NRP1-CendR mod 40
O=S(=O)(c1cccc2nsnc12)N1CCN(Cc2ccccc2)CC1	NRP1-CendR mod 19.3
CC1=CC(=O)c2c(O)ccc(O)c2C1=O	Fh CTSL1 inh 18 (no result: Rpn11 inh, NRP1-CendR mod, HNF4A DNA FP)
COc1ccc2c(c1)S/C(=C\C(=O)c1ccncc1)N2C	PHOSPHO1 block 70
O=C(CC(c1ccccc1)c1ccccc1)N1CCN(c2ccccn2)CC1	PHOSPHO1 block 65.6
N#Cc1c(N2CCCC2)nc(N)c2c(N)nc(N3CCCC3)cc12	Fh CTSL1 inh 110, NRP1-CendR mod 32
Cc1ccc(C)n1-c1ccccc1N1CCCCC1	PHOSPHO1 block 62.9
CCOC(=O)N1CCN(C(=S)NC(=O)C23CC4CC(CC(C4)C2)C3)CC1	none
COc1ccc(C2CC(=O)C=C(NCc3ccc4c(c3)OCO4)C2)cc1 (centres undefined)	PHOSPHO1 block 61
CCCN(CCC)C(=O)Cn1c(=O)c2sccc2n2c(=S)sc(-c3ccccc3)c12	NRP1-CendR mod 42.0 (not shown: Rpn11 inh)
O=C(O)c1ccc2c(c1)[C@@H]1C=CC[C@@H]1[C@H](c1ccccn1)N2	NRP1-CendR mod 32 (no result: PHOSPHO1 block)
